Screens as filed in PubChem BioAssay.
The sample as a whole holds a higher share of hits than the screen did.
ALOX12 inh: ALOX12 (human) lipoxygenase inhibition; P18054; purified 12hLO, xylenol orange hydroperoxide absorbance; Potency, µM (titrated, usually from 108 µM), for inactives: top-dose activity change, negative = inhibition, actives largely listed as inhibitors; 1.1% of 580,000 active; AID 1671190; note: % is set by controls: 0 for no effect and ±100 for the full control effect
Target sequence (P18054 whole entry, looked up): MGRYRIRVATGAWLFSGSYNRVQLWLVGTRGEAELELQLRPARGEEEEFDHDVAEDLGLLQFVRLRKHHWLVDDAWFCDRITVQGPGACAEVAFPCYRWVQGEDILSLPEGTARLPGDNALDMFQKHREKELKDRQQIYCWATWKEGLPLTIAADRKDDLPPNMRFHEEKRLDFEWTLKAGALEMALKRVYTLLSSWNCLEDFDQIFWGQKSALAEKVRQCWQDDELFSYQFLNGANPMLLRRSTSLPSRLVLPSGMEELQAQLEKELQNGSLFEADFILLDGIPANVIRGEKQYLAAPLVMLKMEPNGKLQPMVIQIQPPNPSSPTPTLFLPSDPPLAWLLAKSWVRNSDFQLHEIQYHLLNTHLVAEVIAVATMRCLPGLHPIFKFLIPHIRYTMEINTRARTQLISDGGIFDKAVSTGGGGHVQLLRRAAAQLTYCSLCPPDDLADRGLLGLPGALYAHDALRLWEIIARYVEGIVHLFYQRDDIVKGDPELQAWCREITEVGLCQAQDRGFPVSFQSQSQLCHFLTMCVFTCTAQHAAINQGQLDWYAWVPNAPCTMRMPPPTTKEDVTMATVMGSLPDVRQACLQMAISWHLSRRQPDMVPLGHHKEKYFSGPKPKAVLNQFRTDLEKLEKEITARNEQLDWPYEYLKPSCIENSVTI
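Purified human 12hLO at 150 nM in 25 mM Hepes, 0.01% Triton X-100, pH 7.0, preincubated 15 min at room temperature with compound. Reaction started with 40 uM arachidonic acid, 30 min at room temperature. Hydroperoxide measured by Fe-xylenol orange, 573/405 nm absorbance ratio.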
GRP78 ERSR act: ER stress response induction in glioma; U87-MG GRP78 promoter luciferase reporter, 16 h; Potency, µM, for the others: at the highest dose activation, hits mostly activators; 0.02% of 420,000 active; AID 602332; note: series mostly up to about 76 µM; % of control where 0% means no effect; nearly all actives have a fitted effect of over 35% in size
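Stably transfected U87-MG human glioma cells carrying a GRP78-based luminescent sensor were seeded at 1000 cells/well, pin-dosed with compounds and incubated 16 h. Luciferase reagent was then added, and end-point luminescence was read after 10 min at room temperature.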
G9a inh: blocks human histone lysine methyltransferase G9a | Q96KQ7 | G9a H3K9 monomethylation, AlphaScreen, 2 h | Potency, µM (top dose mostly 102 µM), for inactives: at the highest dose activity, negative = inhibition, most hits filed as inhibitors | 8.8% of 350,000 active | AID 504332; note: % is set by controls: 0 for no effect and ±100 for the full control effect; nearly all actives have a fitted effect of over 75% in size
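Signal arises when biotinylated H3K9 peptide, once monomethylated, bridges streptavidin donor and antibody-captured acceptor beads. Enzyme at 20 nM was preincubated 15 min with test compounds; peptide 500 nM and SAM 20 uM then reacted for 2 h.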
VDR inhibitor: blocks the human vitamin D receptor; AID 504847; Potency, µM, for inactives: max response, negative = inhibition, usual class: inhibitors; VDR-SRC2-3 peptide fluorescence polarization, 2 h; 0.93% of 400,000 active; P11473; note: % is set by controls: 0 for no effect and ±100 for the full control effect
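Fluorescence polarization assay measuring small-molecule disruption of VDR binding to the coregulator peptide SRC2-3. Compounds were pin-transferred (23 nl) into the reagent mix and incubated 2 h at room temperature before reading.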
Sfp inh: blocks B. subtilis Sfp PPTase activity; Biochemical Sfp PPTase activity, qHTS; 3.5% of 310,000 active; Q9F4F7; Potency, µM, inactives show largest response in the series, negative = inhibition, usual class: inhibitors;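 note: the enzyme is Sfp with the accession as filed and its product quenches rhodamine fluorescence; 0% = enzyme reaction without inhibitor and -100% = no enzyme wells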
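Compounds were incubated with enzyme (final 15 nM) for 15 min at room temperature before substrate addition started the reaction. Fluorescence at 525 nm excitation, 598 nm emission was recorded immediately and after 30 minutes.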
Starred values were filed as active, the others as inactive; i = inactive; ? = inconclusive; / = not tested or not shown; ! = a repeat was not active; [ ] = dose if it differs, or a comment. Calls come from the whole dose curve; as a rule, active = well fitted curve in the direction sought with a large enough effect; inconclusive = small, poorly fitted or top-dose-only effect, or another doubt; inactive = no such curve, though single readings can be large; an effect the other way counts as inactive or inconclusive. Potency is the fitted concentration of half-maximal effect.

SMILES | ALOX12 inh | GRP78 ERSR act | G9a inh | VDR inhibitor | Sfp inh
FC(F)(F)c1ccc(Cl)c(-n2c(Cc3cccs3)n[nH]c2=S)c1 | ? | -2.1% | / | 2.2% | 79.4µM*
COc1ccc(CN(C)CC(O)COc2ccccc2C)c(OC)c1OC (stereo unspecified) | -36.4% | / | / | / | /
CC(C)Cc1nnc(NC(=O)c2cccc(S(=O)(=O)N3CCN(C)CC3)c2)s1 | -10.8% | -2.9% | 39.8µM* | -14.4% | /
CN1CCN(Cc2oc(CO)cc(=O)c2O)CC1 | -3.7% | -6.3% | ? | 14.5% | -3.4%
Cn1cc(Cl)c(C(=O)NNC(=S)NCc2ccco2)n1 | -1.2% | -0.8% | 39.8µM* | ? | 56.2µM*
Cc1ccc(-c2n[nH]c(=S)n2Cc2ccccc2)cc1 | 39.8µM* | -3.7% | 1.58µM* | -12.6% | 5.2%
Cc1cc2ccccc2n1CC(=O)N1CCC(C(N)=O)CC1 | -9.6% | / | / | / | /
CCn1cc(C(=O)OCC(=O)Nc2c(C)cccc2C)c(=O)c2ccc(C)nc21 | ? | -5.0% | 44.7µM* | -1.5% | 8.1%
COc1cc(/C=C2/SC(=S)N(Cc3ccccc3)C2=O)cc(Cl)c1O | ? | -6.8% | 44.7µM* | -25.5% | -3.4%
CC(C)(C)c1cc[n+](-c2[nH]c(=O)sc2/C=N/N=C(\[O-])c2cccnc2)cc1 | 0.8% | -2.0% | ? | -13.3% | -15.2%
CC1(COc2cccnc2)COc2ccc(C(=O)NCCOc3ccccc3)cc2N1 (stereo unspecified) | 40.1%[176 µM] | / | / | / | /
Cc1ccc(NC(=O)CN2C(=O)S/C(=C\c3cc(C)n(-c4ccc(C(=O)O)cc4)c3C)C2=O)cc1 | ? | 3.7% | / | -8.4% | 8.1%
CCOc1ccc(S(=O)(=O)NCc2ccco2)cc1C(C)C | -53.7% | / | / | / | /
COc1cccc2c1-c1c(O)cccc1C2=O | ? | -0.1% | -4.6% | -2.1% | 1.4%
c1c(CC2CCCC2)nnn1C[C@H]1CC[C@@H]([C@@H]2CC[C@H](Cn3cc(CC4CCCC4)nn3)O2)O1 | -0.7% | -4.0% | 39.8µM* | -19.8% | 1.1%
CC(=O)c1ccc(/C=C/c2nc3ccccc3n2C)o1 | -28.3% | -5.6% | -6.6%[12.7 µM] | 0.9% | 50.1µM*
Cc1ccc(C(=O)N2CCC3(CC2)NC(=O)N(c2ccccc2)N3)cc1 | 1.26µM* | / | / | / | /
O=C(Cc1ccc(Cl)cc1)N1CCC2(CC1)NC(=O)N(c1ccccc1Cl)N2 | 1.41µM* | / | / | / | /
Cc1nc2ccccc2c(=O)n1/N=C/c1ccc(O)c(O)c1O | i | -9.0% | 1.26µM* | -5.0% | 7.08µM*
O=C(CSc1nnc(COc2ccccc2Cl)n1C1CC1)c1c[nH]c(C(=O)N2CCCC2)c1 | -22.4% | / | / | / | /
CC(C)c1ccc(NC2CCCN(C(=O)c3ccccc3-c3ncc[nH]3)C2)cc1 (stereo unspecified) | 0.0% | -4.0% | 44.7µM* | -15.3% | 0.9%
C/C(=N\Nc1cccc(Cl)c1)c1ccncc1 | 17.8µM* | 2.0% | ? | -2.9% | 6.0%
FC(F)Oc1ccc(-c2csc(=Nc3cccnc3)n2CC2CCCO2)cc1 (stereo unspecified) | -13.6% | -1.4% | ? | -14.4% | 9.0%
COc1ccc(C(=S)N2CCN(c3ccccc3Cl)CC2)cc1OC | ? | -4.8% | 7.08µM* | ? | 35.5µM*
Cn1c(CNC(=O)CSc2n[nH]c(-c3ccccc3)n2)nc2ccccc21 | -10.0% | -4.4% | -8.0%[59 µM] | 10.1% | /
SMILES | ALOX12 inh | GRP78 ERSR act | G9a inh | VDR inhibitor | Sfp inh
O=C(NCCNS(=O)(=O)c1cccc2nonc12)c1ccc2cc[nH]c2c1 | 8.5% | / | / | / | /
CS(=O)(=O)Nc1ccc([N+](=O)[O-])cc1Oc1ccccc1 | ? | -3.5% | 31.6µM*! | ? | 56.2µM*!
COc1ccc(C(=O)NC(=S)Nc2ccc(S(N)(=O)=O)cc2)cc1 | -19.3% | -5.0% | ? | 3.7% | ?
Cc1cccc(NC(=O)C2(c3cccc(Br)c3)CC2)n1 | 6.3% | / | / | / | /
COc1cc(/C=C2/SC(=O)NC2=O)ccc1OC(=O)c1ccco1 | 21.8% | 0.4% | 18.0% | -4.1% | 5.8%
COc1cc(/C=C2/SC(=S)N(CC(=O)O)C2=O)ccc1OC(=O)c1cccs1 | ? | 0.5% | 50.1µM* | ? | ?
O=C(NCc1ccncc1)C(=O)NCc1ccncc1 | -26.4% | 15.1% | 16.2% | -14.1% | 13.4%
COC(=O)[C@@]1(C)[C@H]2C(=O)N(Cc3ccccc3)C(=O)[C@H]2[C@H]2CN=C(SCc3ccc(C)cc3)N21 | 39.8µM* | -2.6% | / | -11.9% | /
O=[N+]([O-])c1cccc(-n2cccc2/C=N/Nc2nc(N3CCCCC3)nc(N3CCCCC3)n2)c1 | 1.7% | -0.8% | 31.6µM* | -2.6% | -2.1%
CC(C)(CNC(=O)c1cccc2ccccc12)CNC(=O)c1cccc2ccccc12 | 19.0% | / | / | / | /
O=C(/C=C/c1ccc2ccccc2c1)c1ccc(F)cc1F | -44.4% | / | / | / | /
CCCn1c(=O)c2c(C(=O)OCC)cc(-c3ccco3)nc2n(CCC)c1=O | 8.9% | 0.5% | 5.2%[59 µM] | -0.5% | 7.9%
O=C(CSc1ccc2nnc(-c3ccc(F)cc3)n2n1)NCc1ccco1 | ? | -2.7% | 8.91µM* | 6.1% | -4.1%
CCOc1cccc(C(=O)NC23CC4CC(CC(C4)C2)C3)c1 | -2.5% | / | / | / | /
O=C(O)c1ccc(-c2ccc(/C=C3\NC(=O)N(Cc4ccc(Cl)cc4)C3=O)o2)cc1Cl | ? | -0.8% | 20µM* | 79.4µM* | 20µM*
CCC(=O)Nc1cccc(NC(=S)NC(=O)c2cccc(C)c2)c1 | 35.5µM* | 1.6% | ? | -5.4% | -15.4%
C=CCNc1nc(-c2ccc(S(=O)(=O)N3CCCCCC3)cc2)cs1 | -2.9% | / | / | / | /
Cc1ccsc1C(=O)NC1CCN(c2cc(C(F)(F)F)ncn2)CC1 | 7.3% | / | / | / | /
CNc1ccc(Br)cc(C(=O)/C=C/c2cccc(OC)c2)c1=O | ? | 14.5% | 7.94µM* | ? | 20µM*
COC(=O)C(N)CS (stereo unspecified) | / | -0.9% | -45.5%[2.33 µM] | 17.8µM* | -95.6%
Cc1oc(C)c2c(=O)ccc3c(c12)OC(N)=C(C#N)C3c1ccccc1Cl (stereo unspecified) | ? | -5.2% | 28.2µM* | -17.3% | 50.1µM*
COc1ccc(NC(=O)CSc2nccc(C)n2)cc1 | 0.0% | -1.8% | -32.2%[59 µM] | -5.7% | 7.3%
CC(NC(=O)c1n[nH]c(=O)c2ccccc12)c1ccc(F)cc1 (stereo unspecified) | 48.7% | / | / | / | /
Fc1ccc(NC(=S)NC2CC2)cc1 | 1.3% | / | / | / | /
O=C(Nc1ccc(-c2n[nH]c(=S)o2)cc1)c1ccccc1Br | ? | 0.5% | 8.91µM* | ? | -6.8%
CCN(CC)S(=O)(=O)c1cccc(NC(=O)CN(C)Cc2cccc(OC)c2)c1 | ? | -2.9% | -115.3%[12.7 µM] | -0.4% | 89.1µM*
CCOC(=O)c1c(N)sc(C(=O)Nc2ccccc2F)c1C | 12.3% | 1.1% | 3.2% | 15.9% | 14.0%
